Assay results published in article PMC8384837, “Expanding the binding specificity for RNA recognition by a PUF domain”.
Where a chain is given by its changes, count along the chain named.

Experiments:
Test in all cases: yeast three-hybrid, YBZ-1, SC-Leu-His + 0.5 mM 3-AT, 4 days
Settings in all cases: tags: N-Gal4 AD-HA kept; label: inside an RPR1-promoter hybrid RNA with tandem MS2 sites; ssRNA
PUM1 PUF domain R5-MSR = PUM1 PUF domain R5-MSR (Homo sapiens, UniProt Q14671 828-1176, C1007M;R1008S;Q1011R)
Procedure, shortened: (§1)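 Matching RNA elements and Pumilio-1 PUF domain libraries, randomized at the three base-contacting residues of every repeat, were co-expressed from a centromeric plasmid in strain YBZ-1 (LexA–MS2 coat fusion, HIS3 reporter). The repeat regions were PCR-amplified and Illumina-sequenced from cells grown four days on SC-Leu (input) or SC-Leu-His + 0.5 mM 3-AT (selection). The interaction score is the log change in variant frequency from input to selection. It is computed in log2, with a pseudocount of 1 for absent variants.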

PUM1 PUF domain R5-RMK = PUM1 PUF domain R5-RMK (Homo sapiens, UniProt Q14671 828-1176, C1007R;R1008M;Q1011K)
Procedure, shortened: as §1

PUM1 PUF domain R5-SGR = PUM1 PUF domain R5-SGR (Homo sapiens, UniProt Q14671 828-1176, C1007S;R1008G;Q1011R)
Procedure, shortened: as §1

PUM1 PUF domain R5-FRS = PUM1 PUF domain R5-FRS (Homo sapiens, UniProt Q14671 828-1176, C1007F;Q1011S)
Procedure, shortened: as §1

PUM1 PUF domain R3-QPE = PUM1 PUF domain R3-QPE (Homo sapiens, UniProt Q14671 828-1176, C935Q;R936P;Q939E)
Procedure, shortened: as §1

PUM1 PUF domain R3-CFG = PUM1 PUF domain R3-CFG (Homo sapiens, UniProt Q14671 828-1176, R936F;Q939G)
Procedure, shortened: as §1

PUM1 PUF domain R3-LYS = PUM1 PUF domain R3-LYS (Homo sapiens, UniProt Q14671 828-1176, C935L;R936Y;Q939S)
Procedure, shortened: as §1

PUM1 PUF domain R5-WRD = PUM1 PUF domain R5-WRD (Homo sapiens, UniProt Q14671 828-1176, C1007W;Q1011D)
Procedure, shortened: as §1

PUM1 PUF domain R6-SHE = target: T1, PUM1 PUF domain R6-SHE (Homo sapiens, UniProt Q14671 828-1176, N1043S;Y1044H;Q1047E)
T1 sequence: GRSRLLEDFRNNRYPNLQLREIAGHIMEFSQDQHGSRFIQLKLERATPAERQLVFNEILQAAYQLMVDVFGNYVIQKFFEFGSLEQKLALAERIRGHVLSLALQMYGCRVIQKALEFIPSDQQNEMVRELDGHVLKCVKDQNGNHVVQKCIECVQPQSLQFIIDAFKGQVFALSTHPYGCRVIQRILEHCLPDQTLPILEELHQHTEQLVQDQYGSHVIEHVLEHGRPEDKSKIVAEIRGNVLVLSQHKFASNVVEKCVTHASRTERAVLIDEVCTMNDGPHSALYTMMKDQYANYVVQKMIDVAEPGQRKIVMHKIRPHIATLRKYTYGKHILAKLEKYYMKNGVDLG
Procedure, shortened: as §1

PUM1 PUF domain R6-SRR = target: T2, PUM1 PUF domain R6-SRR (Homo sapiens, UniProt Q14671 828-1176, N1043S;Y1044R;Q1047R)
T2 sequence: T1 sequence with H217R, E220R
Procedure, shortened: as §1

PUM1 PUF domain R3-VNE = PUM1 PUF domain R3-VNE (Homo sapiens, UniProt Q14671 828-1176, C935V;R936N;Q939E)
Procedure, shortened: as §1

PUM1 PUF domain R8-RKR = PUM1 PUF domain R8-RKR (Homo sapiens, UniProt Q14671 828-1176, N1122R;Y1123K;Q1126R)
Procedure, shortened: as §1

PUM1 PUF domain R8-SRR = PUM1 PUF domain R8-SRR (Homo sapiens, UniProt Q14671 828-1176, N1122S;Y1123R;Q1126R)
Procedure, shortened: as §1

PUM1 PUF domain R6-AYG = target: T3, PUM1 PUF domain R6-AYG (Homo sapiens, UniProt Q14671 828-1176, N1043A;Q1047G)
T3 sequence: T1 sequence with S216A, H217Y, E220G
Procedure, shortened: as §1

PUM1 PUF domain R8-SFK = PUM1 PUF domain R8-SFK (Homo sapiens, UniProt Q14671 828-1176, N1122S;Y1123F;Q1126K)
Procedure, shortened: as §1

GGCUAGAACUAGUGGAUCCCCCGGCGCCCGGCGGCUCGAGCCCGGGUAAGUGUCAAUAGUCUGCAUGCCGCCGGGCGCCAUGCCUGCAGGUCGACUCUAGAAAACAUG
binding signal (PUM1 PUF domain R5-MSR): 3.83 log2 enrichment (interaction score)
binding signal (PUM1 PUF domain R5-RMK): 2.87 log2 enrichment (interaction score)
binding signal (PUM1 PUF domain R5-SGR): 6.98 log2 enrichment (interaction score)
binding signal (PUM1 PUF domain R5-FRS): 2.38 log2 enrichment (interaction score)

GGCUAGAACUAGUGGAUCCCCCGGCGCCCGGCGGCUCGAGCCCGGGUAAGUGUAAUUAGUCUGCAUGCCGCCGGGCGCCAUGCCUGCAGGUCGACUCUAGAAAACAUG
binding signal (PUM1 PUF domain R3-QPE): 2.87 log2 enrichment (interaction score)
binding signal (PUM1 PUF domain R3-CFG): 2.06 log2 enrichment (interaction score)
binding signal (PUM1 PUF domain R3-LYS): 5.78 log2 enrichment (interaction score)

GGCUAGAACUAGUGGAUCCCCCGGCGCCCGGCGGCUCGAGCCCGGGUAAGUGUUAAUAGUCUGCAUGCCGCCGGGCGCCAUGCCUGCAGGUCGACUCUAGAAAACAUG
binding signal (PUM1 PUF domain R5-SGR): 0.78 log2 enrichment (interaction score)
binding signal (PUM1 PUF domain R5-FRS): 3.13 log2 enrichment (interaction score)
binding signal (PUM1 PUF domain R5-WRD): 2.27 log2 enrichment (interaction score)

GGCUAGAACUAGUGGAUCCCCCGGCGCCCGGCGGCUCGAGCCCGGGUAAGUGGAAAUAGUCUGCAUGCCGCCGGGCGCCAUGCCUGCAGGUCGACUCUAGAAAACAUG
binding signal (PUM1 PUF domain R6-SHE): 4.66 log2 enrichment (interaction score)

GGCUAGAACUAGUGGAUCCCCCGGCGCCCGGCGGCUCGAGCCCGGGUAAGUGCAAAUAGUCUGCAUGCCGCCGGGCGCCAUGCCUGCAGGUCGACUCUAGAAAACAUG
binding signal (PUM1 PUF domain R6-SRR): 3.26 log2 enrichment (interaction score)

GGCUAGAACUAGUGGAUCCCCCGGCGCCCGGCGGCUCGAGCCCGGGUAAGUGUAAAUAGUCUGCAUGCCGCCGGGCGCCAUGCCUGCAGGUCGACUCUAGAAAACAUG
binding signal (PUM1 PUF domain R5-MSR): 1 log2 enrichment (interaction score)
binding signal (PUM1 PUF domain R3-CFG): 3.86 log2 enrichment (interaction score)
binding signal (PUM1 PUF domain R3-VNE): 3.16 log2 enrichment (interaction score)
binding signal (PUM1 PUF domain R8-RKR): 3.9 log2 enrichment (interaction score)
binding signal (PUM1 PUF domain R3-LYS): 4.77 log2 enrichment (interaction score)
binding signal (PUM1 PUF domain R5-SGR): 1.55 log2 enrichment (interaction score)
binding signal (PUM1 PUF domain R8-SRR): 1.78 log2 enrichment (interaction score)
binding signal (PUM1 PUF domain R6-SRR): 3.04 log2 enrichment (interaction score)
binding signal (PUM1 PUF domain R5-FRS): 0.74 log2 enrichment (interaction score)
binding signal (PUM1 PUF domain R6-AYG): 1.05 log2 enrichment (interaction score)
binding signal (PUM1 PUF domain R8-SFK): 5.06 log2 enrichment (interaction score)
